The values that follow come from PubChem BioAssay.

Each structure is given as a SMILES string. Calls of active or inactive are those of the source. Unless noted, how the calls were made is not given here.

One experiment is described as follows: ATP-based viability of Huh7 replicon cells – cell-based, CellTiter-Glo luminescence, basal, 48 h, cytotoxicity control for HCV replication inhibitor project, primary screen (AID 1143).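 Further: Huh7 hepatoma cells carrying a hepatitis C replication reporter with no stimulus; test concentration not given here.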 To be noted: higher = more signal, called active from +8 up or from −8 down.
On to `CC(C)C(=C=CC[C@@H](O)c1cccc(OCCO)c1)C[C@@H](O)c1ccccn1`, for which the z-score is -0.846 (inactive). The same measure, in the same setting: the same measure for `C=CCC(OC(C)=O)[C@@H]1[C@@H](N(Cc2cccc3ccccc23)C(=O)c2cccc3ccccc23)c2cc(OCCCO)ccc2N1C(=O)c1ccc2ccccc2c1` (some centres undefined): -2.35 (inactive). On the same count and under the same terms, the same measure for `CC(=O)N1CC(C(O)C2C=CC3C(=O)NC(=O)C3N2Nc2ccc(Cl)cc2Cl)c2ccccc21` (centres undefined): -0.0847 (inactive); for `COC(=O)[C@@]1(Cc2ccc(F)cc2)[C@H]2c3cc(C(=O)N(C)C)n(Cc4c(CO)[nH]cc(C)c4=O)c3C[C@H]2CN1C(=O)c1ccccc1`: -0.401 (inactive); for `CC(C)[C@H]1NC(=O)[C@@]23C(=O)N[C@@H](Cc4ccccc4)C2[C@H](C)[C@@]2(C)O[C@H]2C3/C=C/CCC/C=C/CNC(=O)[C@H](Cc2ccccc2)NC1=O` (some centres undefined): -1.23 (inactive).

Regarding `CCOC(=O)C[C@H]1[C@H](OC(=O)c2ccccc2-c2ccccc2)[C@@H](NC(=O)c2ccccc2)c2cc(OCCCO)ccc2N1C(=O)c1ccccc1`, the z-score is -0.208 (inactive).

As for `COC(=O)[C@@]1(Cc2ccccc2CN=[N+]=[N-])N=C(c2ccc(OCCCO)cc2)O[C@H]1c1ccccc1`, the z-score was -4.77 (inactive). Still for that read-out and setting: for `C=C(COC)C(=O)CC[C@@H](OC(=O)c1cccnc1)c1ccccc1OCCO` the value was -3.79 (inactive); for `CC1CC/C=C\[C@H]2OC34C=CCN(CCN5CCOCC5)C(=O)[C@H]3N(C(C)CO)C(=O)[C@@H]4C2C(=O)O1` (some centres undefined), 0.181 (inactive). The same measure, in the same setting: the same measure for `[N-]=[N+]=NCc1ccccc1[C@H]1OC(c2ccc(OCCCO)cc2)=N[C@@]1(CCS(=O)(=O)c1ccccc1)C(=O)NCc1ccccc1`: -1.14 (inactive); for `COc1ccc([Si](C)(C)[C@H]2[C@H](CCO)O[C@@]3(C(=O)N(Cc4ccc(N5C(=O)c6ccccc6Oc6ccccc65)cc4)c4ccccc43)[C@@H]2C)cc1`: -5.43 (inactive); for `O=C(NCC(O)CO)[C@@]1(CCS(=O)(=O)c2ccccc2)COC(c2ccc(OCCCO)cc2)=N1` (some centres undefined): -1.2 (inactive). On the same count and under the same terms, the same measure for `C=CCC(OC(C)=O)[C@@H]1[C@@H](N(Cc2cccc3ccccc23)C(=O)Cc2ccc(F)cc2)c2cc(OCCCO)ccc2N1C(=O)c1ccc(-c2ccccc2)cc1` (some centres undefined): -0.227 (inactive). Turning to `C=CCNC(=O)[C@@H]1[C@H]2C(=O)O[C@H](c3ccccc3)[C@H](c3ccccc3)N2[C@H](c2ccc(O)cc2)[C@@]12C(=O)N(C(=O)OCCOC)c1ccc(C#CCCO)cc12`, the z-score was -0.2 (inactive). On the same count and under the same terms, for `C=CCNC(=O)[C@@H]1[C@H]2C(=O)O[C@H](c3ccccc3)[C@H](c3ccccc3)N2[C@H](c2ccc(OCCO)cc2)[C@@]12C(=O)N(C(=O)OCCOC)c1ccc(C#CCCO)cc12` the value was -3.32 (inactive). As to `C=CCOC(=O)[C@H]1[C@@H]2C(=O)O[C@@H](c3ccccc3)[C@@H](c3ccccc3)N2[C@@H](c2ccc(OCCOC(=O)[C@H]3C[C@H]4C(=O)N[C@@H](CCCCNC(C)=O)C(=O)N4[C@H]3c3cccc(OCCO)c3)cc2)[C@]12C(=O)Nc1ccc(I)cc12`, the z-score is -2.16 (inactive). Same read-out and setting: for `COCCOC(=O)N1C(=O)[C@@]2(c3cc(C#CC4=CCCCC4)ccc31)[C@H](c1ccc(O)cc1)N1[C@H](c3ccccc3)[C@H](c3ccccc3)OC(=O)[C@H]1[C@@H]2C(=O)NC[C@H](O)c1ccccc1` the value was -3.27 (inactive). On the same count and under the same terms, for `CN1C(=O)C2C=CC(C(O)c3ccc(I)cc3)N(Nc3ccccc3)C2C1=O` (centres undefined) the value was 0.134 (inactive).

A short description of the next experiment: Pseudomonas biofilm growth suppression – PAO1 strain, BacTiter-Glo luminescence, LB-PBS, primary screen (AID 1144). To be noted: P. aeruginosa PAO1 biofilm, 12 h, higher = more signal.
Take `CN(C)C(=O)[C@@]1(Cc2ccccc2)COC(c2ccc(OCCCO)cc2)=N1`: the z-score was 0.59 (inactive). Regarding `CO[C@H]1O[C@H](CO)[C@@H](OC(=O)CCc2ccccc2)[C@H](OC(=O)c2cc3ccccc3[nH]2)[C@H]1OC(=O)c1cc2ccccc2[nH]1`, the z-score is -1.99 (inactive). Same read-out and setting: for `CN1C(=O)C2C=CC(C(O)c3cc(C(F)(F)F)cc(C(F)(F)F)c3)N(Nc3ccccc3)C2C1=O` (centres undefined) the value was 0.329 (inactive). Still for that read-out and setting: the same measure for `COCCOC(=O)N1C(=O)[C@@]2(c3cc(C#CCCO)ccc31)[C@H](C(N)=O)[C@H]1C(=O)O[C@H](c3ccccc3)[C@H](c3ccccc3)N1[C@@H]2c1ccc(OCCO)cc1`: -0.402 (inactive). Same read-out and setting: for `COCCOC(=O)N1C(=O)[C@@]2(c3cc(C#Cc4ccc(OC)cc4)ccc31)[C@H](C(=O)NC[C@H](O)c1ccccc1)[C@H]1C(=O)O[C@H](c3ccccc3)[C@H](c3ccccc3)N1[C@@H]2c1ccc(OCCO)cc1` the value was -1.73 (inactive). In the case of `COCCOC(=O)N1C(=O)[C@@]2(c3cc(C#CCNC(N)=O)ccc31)[C@H](c1ccc(OCCO)cc1)N1[C@H](c3ccccc3)[C@H](c3ccccc3)OC(=O)[C@H]1[C@@H]2C(N)=O`, the z-score was 0.529 (inactive).

For the molecule `CC(=O)NCCCC[C@@H]1NC(=O)[C@H]2C[C@@H](C(=O)NCCCCCNC(=O)CS)[C@@H](c3cccc(OCCO)c3)N2C1=O`, the z-score was -0.93 (inactive). Still for that read-out and setting: the same measure for `O=C1O[C@H](c2ccccc2)[C@H](c2ccccc2)N2[C@H]1[C@@H](C(=O)N1CCCCCCC1)[C@]1(C(=O)Nc3ccc(C#CC4(O)CCCCCC4)cc31)[C@H]2c1ccccc1OCCO`: -0.41 (inactive); for `COCCCNC(=O)[C@@]1(c2ccc([N+](=O)[O-])cc2)CC(=O)N(CC23CC4CC(CC(C4)C2)C3)[C@@H]1c1ccc(CO)cc1I`: 0.142 (inactive); for `COc1ccc(C#Cc2ccc3c(c2)[C@]2(C(=O)N3)[C@H](C(=O)N3CCCCCCC3)[C@H]3C(=O)O[C@H](c4ccccc4)[C@H](c4ccccc4)N3[C@@H]2c2ccc(O)cc2)cc1`: -0.768 (inactive). `C=C(/C(=C/C[C@H](OC(=O)c1ccncc1)c1cccc(OCCO)c1)c1cnc2ccccc2c1)C(C)C`: the z-score is 0.503 (inactive). As to `CCCCCCCCCCC(O)C1C=CC2C(=O)N(C)C(=O)C2N1Nc1cc(OC)c(OC)c(OC)c1` (centres undefined), the z-score is 0.443 (inactive). Still for that read-out and setting: for `Nc1cc(Br)ccc1C(=O)O` the value was 0.0538 (inactive); for `CN(C)C(=O)[C@]1(CCS(=O)(=O)c2ccccc2)N=C(c2ccc(OCCCO)cc2)O[C@@H]1c1ccccc1`, -1.52 (inactive); for `O=C1N(CCS(=O)(=O)c2ccccc2)Cc2ccccc2[C@@H]2OC(c3ccc(OCCCO)cc3)=N[C@]12CCS(=O)(=O)c1ccccc1`, 0.151 (inactive). As for `COc1ccc([Si](C)(C)[C@H]2[C@H](CC(=O)N3Cc4ccccc4C[C@H]3CO)O[C@@]3(C(=O)N(Cc4ccc(N5C(=O)c6cccc7cccc5c67)cc4)c4ccccc43)[C@@H]2C)cc1`, the z-score was -0.67 (inactive). The same measure, in the same setting: for `COCC1=C2[C@@H](CCc3ccccc3)OB(O)C[C@@H]2[C@@H]2C(=O)N(C)C(=O)[C@@H]2C1` the value was 0.0987 (inactive); for `CC(C)OC(=O)CC(=O)CC(O)c1ccc([N+](=O)[O-])cc1` (centres undefined), 0.402 (inactive).

Take `CC(C)C(=C=CC[C@@H](O)c1cccc(OCCO)c1)C[C@@H](O)c1ccccn1`: the z-score was -0.382 (inactive). Still for that read-out and setting: for `C=CCC(OC(C)=O)[C@@H]1[C@@H](N(Cc2cccc3ccccc23)C(=O)c2cccc3ccccc23)c2cc(OCCCO)ccc2N1C(=O)c1ccc2ccccc2c1` (some centres undefined) the value was 0.311 (inactive). In the case of `CC(=O)N1CC(C(O)C2C=CC3C(=O)NC(=O)C3N2Nc2ccc(Cl)cc2Cl)c2ccccc21` (centres undefined), the z-score is -0.651 (inactive).

Take `COC(=O)[C@@]1(Cc2ccc(F)cc2)[C@H]2c3cc(C(=O)N(C)C)n(Cc4c(CO)[nH]cc(C)c4=O)c3C[C@H]2CN1C(=O)c1ccccc1`: the z-score was -0.00694 (inactive). With `CC(C)[C@H]1NC(=O)[C@@]23C(=O)N[C@@H](Cc4ccccc4)C2[C@H](C)[C@@]2(C)O[C@H]2C3/C=C/CCC/C=C/CNC(=O)[C@H](Cc2ccccc2)NC1=O` (some centres undefined), the z-score is 1.01 (inactive). Take `CCOC(=O)C[C@H]1[C@H](OC(=O)c2ccccc2-c2ccccc2)[C@@H](NC(=O)c2ccccc2)c2cc(OCCCO)ccc2N1C(=O)c1ccccc1`: the z-score was 0.867 (inactive). The same measure, in the same setting: for `COC(=O)[C@@]1(Cc2ccccc2CN=[N+]=[N-])N=C(c2ccc(OCCCO)cc2)O[C@H]1c1ccccc1` the value was -1.09 (inactive); for `C=C(COC)C(=O)CC[C@@H](OC(=O)c1cccnc1)c1ccccc1OCCO`, 0.291 (inactive).

As for `CC1CC/C=C\[C@H]2OC34C=CCN(CCN5CCOCC5)C(=O)[C@H]3N(C(C)CO)C(=O)[C@@H]4C2C(=O)O1` (some centres undefined), the z-score is 0.156 (inactive). On the same count and under the same terms, for `[N-]=[N+]=NCc1ccccc1[C@H]1OC(c2ccc(OCCCO)cc2)=N[C@@]1(CCS(=O)(=O)c1ccccc1)C(=O)NCc1ccccc1` the value was 0.318 (inactive); for `COc1ccc([Si](C)(C)[C@H]2[C@H](CCO)O[C@@]3(C(=O)N(Cc4ccc(N5C(=O)c6ccccc6Oc6ccccc65)cc4)c4ccccc43)[C@@H]2C)cc1`, -1.75 (inactive); for `O=C(NCC(O)CO)[C@@]1(CCS(=O)(=O)c2ccccc2)COC(c2ccc(OCCCO)cc2)=N1` (some centres undefined), 0.063 (inactive). Take `C=CCC(OC(C)=O)[C@@H]1[C@@H](N(Cc2cccc3ccccc23)C(=O)Cc2ccc(F)cc2)c2cc(OCCCO)ccc2N1C(=O)c1ccc(-c2ccccc2)cc1` (some centres undefined): the z-score is -0.169 (inactive).

Take `C=CCNC(=O)[C@@H]1[C@H]2C(=O)O[C@H](c3ccccc3)[C@H](c3ccccc3)N2[C@H](c2ccc(O)cc2)[C@@]12C(=O)N(C(=O)OCCOC)c1ccc(C#CCCO)cc12`: the z-score is 0.171 (inactive). In the case of `C=CCNC(=O)[C@@H]1[C@H]2C(=O)O[C@H](c3ccccc3)[C@H](c3ccccc3)N2[C@H](c2ccc(OCCO)cc2)[C@@]12C(=O)N(C(=O)OCCOC)c1ccc(C#CCCO)cc12`, the z-score is -0.594 (inactive). Same read-out and setting: for `C=CCOC(=O)[C@H]1[C@@H]2C(=O)O[C@@H](c3ccccc3)[C@@H](c3ccccc3)N2[C@@H](c2ccc(OCCOC(=O)[C@H]3C[C@H]4C(=O)N[C@@H](CCCCNC(C)=O)C(=O)N4[C@H]3c3cccc(OCCO)c3)cc2)[C@]12C(=O)Nc1ccc(I)cc12` the value was 0.437 (inactive); for `COCCOC(=O)N1C(=O)[C@@]2(c3cc(C#CC4=CCCCC4)ccc31)[C@H](c1ccc(O)cc1)N1[C@H](c3ccccc3)[C@H](c3ccccc3)OC(=O)[C@H]1[C@@H]2C(=O)NC[C@H](O)c1ccccc1`, -0.354 (inactive); for `CN1C(=O)C2C=CC(C(O)c3ccc(I)cc3)N(Nc3ccccc3)C2C1=O` (centres undefined), -0.507 (inactive).
